In PubChem BioAssay (NCI) one finds growth inhibition data, which are given here for 35 molecules.

Experiment [1] is described as follows: NCI Yeast Anticancer Drug Screen. Data for the rad50 strain (AID 155).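 Note: 0% = growth of vehicle-only cultures of the same strain.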 The following applies: S. cerevisiae rad50 strain growth inhibition; at 50.0 µM; active compounds read high. The procedure, abridged:
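Compounds were tested on a yeast strain with an engineered DNA damage repair alteration; the reported value is growth inhibition normalised to vehicle treatment.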

A short description of experiment [2]: NCI Yeast Anticancer Drug Screen. Data for the mec2-1 strain (AID 157). The note with it: S. cerevisiae mec2-1 strain, at 50.0 µM, active compounds read high. The essentials: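 Using mec2-1 yeast: add compound, measure growth, express inhibition versus vehicle-treated cultures.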
Experiment [3] in a line: NCI Yeast Anticancer Drug Screen. Data for the sgs1 mgt1 strain (AID 161).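 Note: 0% = growth of cultures given vehicle only.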 The following applies: S. cerevisiae sgs1 mgt1 strain, at 50.0 µM, active compounds read high. The essentials:
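Compounds are added to genetically altered yeast, and growth is compared with cultures given vehicle alone to give percent inhibition.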

Experiment [4] can be described thus: NCI Yeast Anticancer Drug Screen. Data for the cln2 rad14 strain (AID 165).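 Note: 0% = growth equal to vehicle treated cultures.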 The note with it: S. cerevisiae cln2 rad14 strain, at 50.0 µM, active compounds read high. The essentials: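 Yeast strain cln2 rad14, bearing defects in cell cycle control and DNA repair, serves as the test system; values reflect growth inhibition compared with vehicle.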
A short description of experiment [5]: NCI Yeast Anticancer Drug Screen. Data for the bub3 strain (AID 167). The following applies: S. cerevisiae bub3 mutant strain, at 50.0 µM, active compounds read high. The procedure, abridged: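 Growth of a checkpoint-deficient yeast mutant is measured after compound exposure. Values represent inhibition relative to vehicle.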
Experiment [6] is described as follows: NCI Yeast Anticancer Drug Screen. Data for the mlh1 rad18 strain (AID 175). The note with it: S. cerevisiae mlh1 rad18 strain growth inhibition; at 50.0 µM; active compounds read high. The procedure, abridged:
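Steps: expose repair-defective yeast to compound; measure growth; express inhibition against vehicle-treated controls.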

This is part of a sample that, as a whole, favours compounds with a hit. Of some 79,000 tested, about 15% had one in any assay. Unmarked numbers belong to inactive results. Calls of active or inactive are those of the source. Cut-off read from the data, not from the text of the source: active = growth inhibition above about 70%; inactive = the rest.

With `Cc1cc(=O)c2c(C)nn(-c3ccccc3)c2[nH]1`, the growth inhibition is -16.3% in experiment [1]; -36.2% in experiment [2]; 10.3% in experiment [3]; -9.15% in experiment [4]; 2.4% in experiment [5]; -1.85% in experiment [6].
Regarding `COC(=O)/C(=C/c1ccc(OC)cc1)C(C(=O)O)=C1CCCCC1`, the growth inhibition in experiment [1] is 20.2%; in experiment [2] it was 9.95%; in experiment [3], 7.35%; in experiment [4], 9.75%; in experiment [5] it was 2.25%; in experiment [6], -8.9%.
As for `CC(O)C(=O)N1CCCCC1` (stereo not given), the growth inhibition was 13.7% in experiment [1]; 9.5% in experiment [2]; -3.95% in experiment [3]; -8.35% in experiment [4]; 10.6% in experiment [5]; -23.1% in experiment [6].
Regarding `OC(c1ccccc1)(c1ccccc1)C(O)(c1ccccc1)c1ccccc1`, the growth inhibition in experiment [1] was 4.3%; in experiment [2], 6.25%; in experiment [3], 19.5%; in experiment [4], -16.2%; in experiment [5] it was -3.35%; in experiment [6] it was 33.4%.
For `ClCCCOc1ccccc1`, the growth inhibition in experiment [1] is 21.5%; in experiment [2] it was 23.2%; in experiment [3], 22.6%; in experiment [4], 8.55%; in experiment [5], -5.25%; in experiment [6], 11.6%.
Consider `N#Cc1sc2nc3c(c(-c4ccccc4)c2c1N)CCCC3`, for which the growth inhibition in experiment [1] is -8.3%; in experiment [2] it was -4.65%; in experiment [3] it was -0.95%; in experiment [4], -8.4%; in experiment [5] it was -8.1%; in experiment [6], -5.75%.
Regarding `N#C/C=C/c1ccc(Cl)cc1`, the growth inhibition in experiment [1] was -3.45%; in experiment [2], -3%; in experiment [3], 7.2%; in experiment [4], 20.6%; in experiment [5] it was -2%; in experiment [6], -7.05%.
Regarding `CCCN(CCC)C(=O)c1c(Cl)c2cccnc2n2c(C)cnc12`, the growth inhibition is 5.35% in experiment [1]; 19.7% in experiment [2]; 26.6% in experiment [3]; 18.7% in experiment [4]; 15.1% in experiment [5]; 31.3% in experiment [6].
For the molecule `O=C1C2=Nc3ccccc3C(O)N2c2ccccc21` (stereo not given), the growth inhibition in experiment [1] was 12.8%; in experiment [2], 22.4%; in experiment [3] it was 12%; in experiment [4] it was 47.4%; in experiment [5], 17.3%; in experiment [6], 8.75%.
As to `O=C(NC1CCCCC1)N(C(=O)C(F)(F)F)C1CCCCC1`, the growth inhibition is 9.05% in experiment [1]; 3.6% in experiment [2]; -5.15% in experiment [3]; 9.8% in experiment [4]; -2.4% in experiment [5]; 14.7% in experiment [6].
For `COc1ccc(C(=O)/C=C/c2ccc(OCCSCCCCCCCCCCSCCOc3ccc(/C=C/C(=O)c4ccc(OC)cc4)cc3)cc2)cc1`, the growth inhibition in experiment [1] is -35%; in experiment [2] it was -30.1%; in experiment [3], -16.6%; in experiment [4] it was 3.75%; in experiment [5] it was -20.2%; in experiment [6], -40.3%.
With `CCCCCCCCCCCCCCCCCCOC(=O)c1cccnc1`, the growth inhibition was 23.1% in experiment [1]; 10.3% in experiment [2]; 15.8% in experiment [3]; 20.7% in experiment [4]; 23.8% in experiment [5]; 27.3% in experiment [6].
With `N#Cc1c2c([nH]c(=O)c1C#N)CCCC2`, the growth inhibition is 15.5% in experiment [1]; 10.5% in experiment [2]; 3.2% in experiment [3]; 9.15% in experiment [4]; -8.75% in experiment [5]; -23.1% in experiment [6].
`Nc1nc(N)c(N=Nc2ccc(C(=O)O)c(O)c2)c(N)n1`: the growth inhibition was 5.5% in experiment [1]; 3.5% in experiment [2]; -0.7% in experiment [3]; 12.8% in experiment [4]; -11.9% in experiment [5]; 13% in experiment [6].
In the case of `O=C(N/N=C/c1cccnc1)C(O)C(O)C(O)C(O)CO` (stereo not given), the growth inhibition was -4.15% in experiment [1]; 8.9% in experiment [2]; 6.75% in experiment [3]; 7.6% in experiment [4]; -12.6% in experiment [5]; 11.9% in experiment [6].
`Nc1nc(NCCO)c(N=O)c(=O)[nH]1`: the growth inhibition in experiment [1] was 5.1%; in experiment [2], -4.1%; in experiment [3], -2.3%; in experiment [4] it was 13.4%; in experiment [5], 10.1%; in experiment [6], 13.4%.
As for `COc1ccc(NC(C)=O)c(O)c1C`, the growth inhibition was -0.6% in experiment [1]; 2.15% in experiment [2]; -17% in experiment [3]; -25.4% in experiment [4]; -3.7% in experiment [5]; -12.7% in experiment [6].
Consider `[Cu+2].[NH-]C(Cc1ccc(O)cc1)C(=O)O.[NH-]C(Cc1ccc(O)cc1)C(=O)O` (stereo not given), for which the growth inhibition in experiment [1] is 13.1%; in experiment [2], 1.55%; in experiment [3], -12.6%; in experiment [4] it was 15.2%; in experiment [5], 1.65%; in experiment [6], 5%.
For `CN1CC(=O)N(CO)/C1=N\CO`, the growth inhibition was -7.15% in experiment [1]; -5.45% in experiment [2]; -6.85% in experiment [3]; -10.8% in experiment [4]; 5.85% in experiment [5]; 2.05% in experiment [6].
On to `Cc1c(C(=O)CC(=O)C(=O)Nc2ccccc2C(F)(F)F)[n+](=O)c2ccccc2n1[O-]`, for which the growth inhibition is 5.4% in experiment [1]; 8.05% in experiment [2]; -9.4% in experiment [3]; 16.9% in experiment [4]; 3.55% in experiment [5]; -6.45% in experiment [6].
As for `COc1cc(-c2cc(O)c(-c3ccc4ccccc4n3)c(=O)[nH]2)cc(OC)c1OC`, the growth inhibition in experiment [1] is 6.75%; in experiment [2], 14.6%; in experiment [3], 1.6%; in experiment [4], 11.8%; in experiment [5] it was -27.1%; in experiment [6], 23.4%.
In the case of `CC(C(O)C(F)(F)F)[N+](C)(C)C` (stereo not given), the growth inhibition in experiment [1] was 34.8%; in experiment [2] it was 5.85%; in experiment [3] it was 1.8%; in experiment [4], -13.8%; in experiment [5], 10.1%; in experiment [6], 28%.
Regarding `CC1(C)N=C(N)N=C(N)N1c1ccc(CN)cc1`, the growth inhibition in experiment [1] is 19.8%; in experiment [2], 7%; in experiment [3], -18.4%; in experiment [4], -6.8%; in experiment [5] it was -2.3%; in experiment [6], 19.3%.
With `CC(CN(C)C)C(=O)c1ccccc1C(=O)O` (stereo not given), the growth inhibition in experiment [1] was -44.9%; in experiment [2] it was -24.9%; in experiment [3] it was -36%; in experiment [4] it was -35.2%; in experiment [5], -2.05%; in experiment [6], -16.7%.
Consider `CC(C)C(/C=C/c1ccc(Br)cc1)=N\NC(N)=O`, for which the growth inhibition in experiment [1] is -14.1%; in experiment [2] it was -29.2%; in experiment [3], -40.8%; in experiment [4], -13.9%; in experiment [5], -18.1%; in experiment [6], -18.9%.
For the molecule `NCCN=C(N)C(N)=NCCN`, the growth inhibition in experiment [1] was 19.1%; in experiment [2] it was 5.3%; in experiment [3] it was -2.35%; in experiment [4], -54.5%; in experiment [5], 7.45%; in experiment [6], 8.1%.
For the molecule `COc1cc(Nc2cc(Cl)cc(Cl)c2)nc(N)n1`, the growth inhibition in experiment [1] was 76.4% (active); in experiment [2], 81% (active); in experiment [3], 6.5%; in experiment [4], 7.9%; in experiment [5], 9.35%; in experiment [6], 89.6% (active).
In the case of `O=C1NC(CN2CCCCC2)C(=O)NC1CN1CCCCC1` (stereo not given), the growth inhibition in experiment [1] is -1.1%; in experiment [2], -13.4%; in experiment [3] it was 8.7%; in experiment [4], -8.7%; in experiment [5], -20.1%; in experiment [6], 0%.
Take `O=c1c2c(nc3n1CCC3)sc1c(O)c(Br)ccc12`: the growth inhibition in experiment [1] is -44.7%; in experiment [2], -26.6%; in experiment [3], -46.7%; in experiment [4] it was -25.1%; in experiment [5], -40%; in experiment [6], -52.1%.
As for `CC(=O)CCCC(CC(C)O)[Si](C)(C)C` (stereo not given), the growth inhibition in experiment [1] is -43.6%; in experiment [2], -19.4%; in experiment [3], -1.05%; in experiment [4] it was -14.2%; in experiment [5], -8.45%; in experiment [6] it was -23.6%.
Regarding `CCOC(=O)c1c(-c2ccc(OC)cc2)c(C#N)c(=S)n(C2OC(CO)C(O)C(O)C2O)c1C` (stereo not given), the growth inhibition in experiment [1] was 17.7%; in experiment [2] it was -9.5%; in experiment [3] it was 3.05%; in experiment [4], 6.3%; in experiment [5], 22.4%; in experiment [6], 10.1%.
For `Cc1ccc(NC(=O)c2ccccc2[N+](=O)[O-])cc1`, the growth inhibition is 12.5% in experiment [1]; 15.8% in experiment [2]; 0.1% in experiment [3]; 20.4% in experiment [4]; -2.1% in experiment [5]; -10.2% in experiment [6].
As for `COc1ccccc1C=NC12CC3CC(CC(C3)C1)C2`, the growth inhibition is -29.2% in experiment [1]; -12.6% in experiment [2]; 2.55% in experiment [3]; 1.9% in experiment [4]; -4.2% in experiment [5]; -16.6% in experiment [6].
Turning to `O=C(NCCCNCCCCNCCCNC(=O)C(F)(F)F)C(F)(F)F`, the growth inhibition was 5.05% in experiment [1]; -0.9% in experiment [2]; 6.6% in experiment [3]; -8.45% in experiment [4]; 4.25% in experiment [5]; 3.3% in experiment [6].
With `CC(C)=C1OC(=O)C1(C)C`, the growth inhibition in experiment [1] is -5.75%; in experiment [2], 15.7%; in experiment [3] it was 1.5%; in experiment [4], 17.4%; in experiment [5], 5.5%; in experiment [6] it was -12.6%.
